Screening data deposited in PubChem by several laboratories.
An excerpt weighted towards active compounds, which were near 0.79% of everything screened.
E coli growth-1 – inhibitors of Escherichia coli growth | OD600, 23 h; hits give low values | OD600 absorbance (test concentration not listed) | 330,000 tested, 0.21% active | AID 1053175;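 active = OD600 absorbance below the run mean of sample wells minus 3.6 SD, in any replicate, cut at about 0.56 in these data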
AI-2 QS mod – modulates the Vibrio harveyi AI-2 quorum sensing system; Vibrio harveyi JMH597 AI-2 luminescence/OD600 ratio, 9 h; hits give low values; strain lacks LuxN and CqsS sensors; 0 = neutral-control median; activity change, % at 7.5 µM; 300,000 tested, 0.4% active; AID 2094; in the data active = activity change below about -75%, passing the limit was not always enough; inconclusive = no clear call, values can overlap the other calls;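 note: luminescence divided by OD600 gain over 9 h not by final OD600 alone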
AddAB inh – less growth of phage-infected E. coli with AddAB. E. coli expressing H. pylori AddAB, absorbance growth. inhibition, % at 11.9 µM. 330,000 tested, 0.29% active; in the data active = inhibition above about 12%;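 note: 0% = vehicle wells of infected cells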
Tat export inh – inhibitors of E. coli Tat protein transport | E. coli MC4100 TorA-mCherry Tat export, fluorescence | inhibition, % at 10 µM | 340,000 tested, 0.036% active | AID 488895;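 active = mean replicate inhibition at least 50% and at least half of replicates individually reaching 50%; inconclusive = only one of the two criteria met; inactive = neither criterion met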;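 note: exported cargo escapes ClpAP degradation while cytoplasmic cargo is degraded and loses fluorescence; 0% = median of neutral control wells and 100% = median of NaSCN control wells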
E coli growth-2 – reduces bacterial viability in AddAB counter-screen | E. coli V3065 growth, OD600 absorbance, 18 h | inhibition, % at 11.9 µM | 330,000 tested, 0.27% active;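 active = inhibition above the campaign's mean inhibition across all tested compounds plus 3 SD, cut at about 9.9% in these data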;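 note: uninfected addAB+ strain grown without phage in ampicillin broth; 0% = DMSO wells and 100% = ciprofloxacin 0.95 µg/ml wells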
phage Ecoli inh – E. coli growth loss with phage present | growth absorbance | inhibition, % at 11.9 µM | 360,000 tested, 0.26% active; in the data active = inhibition above about 11%
JMH597 growth rt – retest Vibrio harveyi JMH597 growth inhibition | 750 tested, 1% active | AID 2726 | OD600 absorbance, 9 h; lacks LuxN and CqsS sensors | growth inhibition, % at 7.5 µM | shares compounds with AI-2 QS mod;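 active = every replicate shows growth inhibition above 50%; inconclusive = at least half, but not all, replicates pass that cutoff; inactive = fewer than half of replicates pass it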
BB721 const-QS lum – retest counter-screen: luminescence loss in constitutive-on quorum sensing strain BB721. shares compounds with AI-2 QS mod. Vibrio harveyi BB721 luminescence, 9 h. inhibition, % at 7.5 µM. 750 tested, 95% active. AID 2727;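 active = inhibition above about 80% in every replicate, not just on average, limit read from the data; inconclusive = at least half of replicates past the limit, but not all; inactive = fewer than half of replicates past the limit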
BB721 growth rt – retest: inhibitors of Vibrio harveyi BB721 growth; 750 tested, 3% active; shares compounds with AI-2 QS mod; growth inhibition, % at 7.5 µM; AID 2728; OD600 absorbance, 9 h;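 active = every replicate shows growth inhibition above 50%; inconclusive = at least half but not all replicates above 50% inhibition; inactive = under half of replicates above 50% inhibition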
AI-2 QS JMH597 – Vibrio harveyi AI-2 signaling luminescence modulation – JMH597 strain, confirmation | shares compounds with AI-2 QS mod | Vibrio harveyi JMH597 AI-2 quorum sensing luminescence, 9 h; luxN and CqsS knockout, AI-2 only | inhibition, % at 7.5 µM | 750 tested, 97% active;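 active = every replicate shows more than 75% inhibition of signal versus neutral control wells; inconclusive = half to three quarters of replicates exceed 75% inhibition; inactive = fewer than half of replicates exceed 75% inhibition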
Starred values were filed as active, the others as inactive; ? = inconclusive; · = no result shown.

SMILES	E coli growth-1	AI-2 QS mod	AddAB inh	Tat export inh	E coli growth-2	phage Ecoli inh	JMH597 growth rt	BB721 const-QS lum	BB721 growth rt	AI-2 QS JMH597
Cc1ccc(OCC(=O)Nc2ccc(S(=O)(=O)N3CCCC3)cc2)cc1	0.67	?	4	8	1	-1	46	92*	29	99*
CC(C)(C)C(=O)Cn1nnc(-c2ccc(C(F)(F)F)cc2)n1	0.69	-80*	0	4	0	4	-30	90*	-1	93*
Cc1ccc([N+](=O)[O-])cc1N1C(=O)CSC1=NNC(=O)c1cccnc1	0.71	·	·	·	·	·	·	·	·	·
O=C(NCc1cccs1)C(=O)c1c[nH]c2ccccc12	0.65	-92*	-1	1	0	4	20	97*	-1	98*
NC(=O)NN=Cc1ccc(-c2ccc([N+](=O)[O-])cc2)o1	0.67	·	·	·	·	·	·	·	·	·
CC(=O)N1N=C(c2cccc(NS(C)(=O)=O)c2)CC1c1cccs1 (configuration not stated)	0.68	-3	0	-6	-2	3	·	·	·	·
Cc1ccc(S(=O)(=O)Oc2ccc(C=NNC(=O)c3c(Cl)cnn3C)cc2)cc1	0.69	·	·	·	·	·	·	·	·	·
O=C(CO/N=C/c1ccc2c(c1)OCO2)Nc1cccc(Br)c1	·	-89*	0	-9	-1	4	13	98*	29	98*
O=C(NCc1cccnc1)C(=O)NN=Cc1ccc([N+](=O)[O-])cc1	0.66	·	·	·	·	·	·	·	·	·
O=C(CNC(=O)C(=Cc1ccccc1)NC(=O)c1ccc(Br)cc1)OCc1ccccc1	0.68	·	·	·	·	·	·	·	·	·
COC(=O)CSc1nc(-c2ccc(F)cc2)cc(C(F)(F)F)n1	0.69	15	3	2	1	3	·	·	·	·
CCC(CC)c1nnc(NC(=O)CCCN2C(=O)c3ccccc3C2=O)s1	0.69	19	0	3	0	3	·	·	·	·
CN1CC(=O)N(CC(=O)Nc2cc(Cl)cc(Cl)c2)C1=O	0.68	-94*	1	-6	-1	5	-10	98*	17	99*
O=C(O)c1ccc(N/N=C/c2ccc(-c3ccc(Cl)cc3Cl)o2)cc1	·	-90*	1	4	-1	-1	19	98*	1	97*
CC(C)(C)c1ccc(OCC(=O)N2CCN(c3ncccn3)CC2)cc1	0.7	-86*	1	8	3	·	0	93*	12	95*
O=C(Oc1cccc2cccnc12)c1cccc([N+](=O)[O-])c1	0.62	28	1	-6	0	1	·	·	·	·
Cc1ccc2c(c1)S/C(=C\c1cccc[n+]1C)N2CCO	0.65	19	-3	7	-3	3	·	·	·	·
CCC1(c2ccccc2)NC(=O)N(CC(=O)Nc2cccc(C#N)c2)C1=O (configuration not stated)	0.61	-94*	2	1	-2	3	18	96*	18	97*
CC(=O)Nc1ccc(C(=O)OCc2ccc(Cl)cc2)cc1	0.68	-91*	2	3	-1	6	-12	97*	58*	96*
CCOc1cc(C=Cc2cc(C(F)(F)F)[nH]c(=O)n2)ccc1O	0.68	·	·	·	·	·	·	·	·	·
Cc1ccc(NC(=O)C2CCN(S(=O)(=O)c3cccnc3)CC2)cc1C	0.68	-89*	4	-6	2	5	19	95*	18	96*
N/C(=N\OC(=O)COc1ccc(Cl)cc1)c1cccnc1	0.69	?	-1	-3	1	6	·	·	·	·
C=CCNC(=O)C=Cc1cccs1	0.72	·	·	·	·	·	·	·	·	·
O=C(COC(=O)c1ccc(Br)o1)Nc1cccc(S(=O)(=O)N2CCCCC2)c1	0.7	·	-1	3	1	2	·	·	·	·
O=C(/C=C/c1cccs1)NCc1ccccc1	0.66	-90*	1	4	-1	0	9	97*	5	97*
